Measurements as given in PubChem BioAssay AID435019 (Southern Research Specialized Biocontainment Screening …, 2010).
About 1,200 (52%) of roughly 2,300 compounds were called active. How the calls were made is not given here. The set was probably picked from earlier hits. This is one part of the list. Entries with a potency or affinity are not part of this list.

assay: mammalian cell cytotoxicity, dose response, cytotoxicity control for M. tuberculosis inhibitor project (AID 435019); conditions: cytotoxicity counter-screen; series mostly up to 40 µM;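 further: lower values mean fewer viable cells so more cytotoxicity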

| Compound | outcome |
| --- | --- |
| C=CCN(CC(=O)c1sc(C(=O)OCC)nc1C)c1cccc(Br)c1 | inactive |
| CCCCOC(=O)c1ccc(O)cc1 | inactive |
| [O-][n+]1c2ccccc2c2n1CCN1CCOC21c1ccc(Cl)cc1 (stereo not drawn) | inactive |
| Cc1nonc1NC(=O)CSc1ccc(-c2ccccc2)nn1 | inactive |
| O=C(OCC(=O)c1cccs1)C1=COCCO1 | inactive |
| CCCCn1nc(C(=O)Nc2ccccc2N2CCCC2)c2ccccc2c1=O | inactive |
| COC(=O)COc1ccc(-c2nn(C)c(=O)c3ccccc23)cc1 | inactive |
| COc1cc(CNC(=O)CCCCCCC(C)C)ccc1O | inactive |
| COC(=O)Cn1nc(-c2ccccc2)c2cc(Cl)ccc21 | inactive |
| CC1=CC(=O)NP(=O)(Oc2ccc3ccccc3c2)N1 (stereo not drawn) | inactive |
| CC(=O)Oc1ccc2occ(C(=O)c3cccs3)c2c1 | inactive |
| Nc1nc2ccccc2n1/N=C/c1ccc(Br)cc1 | inactive |
| CC(C)(C)Nc1nc(NC(C)(C)C)nc(-n2ccnc2)n1 | inactive |
| CCOC(=O)CNC(=O)CNC(=O)c1nn(-c2ccc(OC)c(Cl)c2)c(=O)c2ccccc12 | inactive |
| CCOC(=O)c1ccc(-n2c(CCC(=O)O)ccc2-c2cccs2)cc1 | inactive |
| CC(C)OC(=O)c1ccc(N)cc1 | inactive |
| CCc1ccc(NC2=NCC(c3ccccc3)S2)cc1 (stereo not drawn) | inactive |
| CC(C)OC(=O)c1ccc(NC(=S)NC(=O)c2cncc(Br)c2)cc1 | inactive |
| Cc1[nH]nc(SCC(=O)NCc2ccccc2)c1[N+](=O)[O-] | inactive |
| COc1ccc(-c2ccc(-c3noc(C(C)C)n3)c(OC)n2)cc1 | inactive |
| Cc1ccc(C(=O)C2CCN(CC(=O)Nc3nc(C)cs3)CC2)cc1 | inactive |
| Cc1ccc(Cl)cc1NC(=O)CN1CCN(S(=O)(=O)N2CCOCC2)CC1 | inactive |
| CCCCNC(=S)N/N=C/c1cccc(OCC)c1O | inactive |
| CCOC(=O)CN[C@H]1CCC2C3CC=C4C[C@@H](O)CC[C@]4(C)C3CC[C@@]21C (stereo partly drawn) | inactive |
| Cc1ccc(C(=O)ONc2ccc(N=O)cc2)cc1 | inactive |

| Compound | outcome |
| --- | --- |
| COc1ccc(NC(NC(=O)c2ccc(OC)cc2)C(Cl)(Cl)Cl)cc1 (stereo not drawn) | inactive |
| CCOC(=O)c1nn(-c2ccc(C)cc2)c2nc(Nc3ccccc3)cc(=O)n12 | inactive |
| Cn1nc([N+](=O)[O-])nc1Sc1ccc(C(C)(C)C)cc1 | inactive |
| Cn1cnc(Sc2ncnc3nc[nH]c23)c1[N+](=O)[O-] | inactive |
| Cc1cc(C)n(-c2cc(C(C)(C)C)nc3c(-c4ccccc4)cnn23)n1 | inactive |
| Cc1cc(-c2nnc3n2CCCCC3)c(C)n1-c1ccccc1 | inactive |
| C/C(=N\N(Cc1ccccc1)c1ccccc1)c1ccncc1 | inactive |
| CCOC(=O)CSc1nnc(-c2ccc(S(=O)(=O)NCc3cccs3)cc2)o1 | inactive |
| Cn1c(=S)c2[nH]c(SCCN3CCCC3)nc2n(C)c1=O | inactive |
| CCOC(=O)CNc1ccc(C(=O)OCC)cc1[N+](=O)[O-] | inactive |
| CCCc1cc(C(N)=S)ccn1 | inactive |
| CCCn1c(=N)n(CC(=O)c2ccc(OCC(=O)OC)cc2)c2ccccc21 | inactive |
| Cc1ccc(S(=O)(=O)N2CCC(C(=O)OCc3ccccc3)CC2)cc1C | inactive |
| NC(=O)c1cccn1-c1ncc(C(F)(F)F)cc1Cl | inactive |
| CCOC(=O)C1=NOC(CNc2ncc(C(F)(F)F)cc2Cl)C1 (stereo not drawn) | inactive |
| CCOC(=O)c1ccc(N=C2SC(C(=O)Nc3ccc(C(=O)O)cc3)CC(=O)N2Cc2cccs2)cc1 (stereo not drawn) | inactive |
| Cc1cc(C2=NNC(=NC3CCCCC3)SC2)c(C)n1-c1c(C)n(C)n(-c2ccccc2)c1=O | inactive |
| S=C(NCCN1CCOCC1)N/N=C/c1cccs1 | inactive |
| Cc1ccc(C)c2nc(N3CCCC3)c(C#N)cc12 | inactive |
| Cc1nc(SCC(=O)NC2CCCCC2)[nH]c(=O)c1C | inactive |
| CC1CCCC(C)N1C(=O)COC(=O)c1cc(-c2cccs2)nn1-c1ccccc1 (stereo not drawn) | inactive |
| CCOC(=O)COc1ccc(C2CC(C)=NN2c2ccccc2)cc1 (stereo not drawn) | inactive |
| O=C(CCN1C(=O)C2C3C=CC(C3)C2C1=O)Oc1ccc2ccccc2c1 (stereo not drawn) | inactive |
| O=C(COC(=O)C1CCN(c2ccc(C(F)(F)F)cn2)CC1)Nc1ccc(F)cc1[N+](=O)[O-] | inactive |
| O=C(Cc1ccc(Nc2nc3ccc(Br)cc3[nH]2)cc1)NCCc1cccs1 | inactive |

| Compound | outcome |
| --- | --- |
| Brc1cccc2sc(N3CCN(c4ccccc4)CC3)nc12 | inactive |
| Cc1[nH]n(S(=O)(=O)Cc2ccccc2)c(=O)c1N=Nc1ccccc1Cl | inactive |
| CN1CCN(c2c(F)cc3c(=O)c(C(=O)O)cn4c3c2OCN4C)CC1 | inactive |
| C=C(C)C1CC=C(CN2CCN(Cc3ccccc3)CC2)CC1 (stereo not drawn) | inactive |
| Cc1cccc(C2=N/C(=C\c3cccs3)C(=O)O2)c1 | inactive |
| Cn1c(=O)c2[nH]c(-c3ccc(S(=O)(=O)O)cc3)nc2n(C)c1=O | inactive |
| C=CCOC(=O)COc1ccc2c(C)c(CC)c(=O)oc2c1 | inactive |
| Cc1ccc(/C=N/NC(=S)NC(C)C)o1 | inactive |
| C/C(CCc1ccc2c(c1)OCO2)=N\NC(=S)NC(C)C | inactive |
| CCCCCCC[N+](CC)(CC)CCCCc1ccc(Cl)cc1 | inactive |
| COc1cc(/C=N/N2CCOCC2)ccc1OCc1ccc(Cl)cc1 | inactive |
| COc1ccc(N=Cc2c(OC)ccc3ccccc23)cc1 | inactive |
| COc1ccccc1/C=C/C(=O)Nc1ccc(S(=O)(=O)Nc2cc(C)on2)cc1 | inactive |
| Cc1cn(-c2ccc(Br)cc2)[nH]c1=O | inactive |
| CN(C(=O)COC(=O)c1ccc([N+](=O)[O-])cc1Cl)C1CCCCC1 | inactive |
| COc1ccccc1N(O)C1CC(=O)N(c2ccc(Br)cc2)C1=O (stereo not drawn) | inactive |
| O=C(OCC(=O)c1c[nH]c2ccccc12)c1cc(Br)ccc1O | inactive |
| COc1cccc(COC(=O)c2ccc3c(=O)n4c(nc3c2)CCC4)c1OC | inactive |
| C=CCn1c(N)cc(=O)nc1SC(CC)C(=O)Nc1ccc(C(C)=O)cc1 (stereo not drawn) | inactive |
| NC(=O)c1ccc(N=Cc2ccc([N+](=O)[O-])s2)cc1 | inactive |
| CCN(CC)C(=S)SSC(=S)N(CC)CC | inactive |
| C/C(=C\C(=O)c1ccccc1)Nc1ccc(Cl)c(Br)c1 | inactive |
| O=C(CSCC(=O)Nc1ccc2ccccc2c1)NCc1ccccc1 | inactive |
